Screening data deposited in PubChem BioAssay by National Center for Advancing Translational Sciences (NCATS).
A selection: hits, their analogues and other compounds. The true share with any hit is near 13%.
HCMV inh = inhibitors of human cytomegalovirus; HFF cells, HCMV-luciferase reporter, 72 h; stronger effect = lower value; activity change, negative = inhibition, % at 57.5 µM; hit rate 4.5% among 410,000; in the data active means activity change below about -60%; inconclusive means no clear call, values can overlap the other calls; inactive means above about -39%
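Two-dose cell screen: HFF monolayers treated with compounds and infected with luciferase-expressing HCMV at 1 PFU/cell, 72 h at 37C, then lysed for luciferase measurement.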
Pf growth 96h = P. falciparum growth inhibition at 96 hours. hit rate 6.9% among 320,000. P. falciparum luciferase reporter growth, 96 h. AID 504834. Potency, µM (highest dose often 28.7 µM), usual class: inhibitors
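Two-generation exposure (96 h) targets delayed-death phenotype. Reporter parasites carrying integrated firefly luciferase, in red cells at 2% hematocrit and 0.05% parasitemia final, kept at 37 C, 5% CO2; luminescence loss indicates inhibition.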
Pf growth 48h = P. falciparum growth inhibition at 48 hours (one generation) | AID 504832 | hit rate 5.9% among 310,000 | P. falciparum luciferase growth in erythrocytes, 48 h | Potency, µM (highest dose often 28.7 µM), most hits filed as inhibitors
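Luciferase-expressing P. falciparum in infected erythrocytes (2% hematocrit, 0.1% parasitemia final) in RPMI 1640/0.5% Albumax were exposed to compound for 48 hours at 37 C, 5% CO2; growth read as luminescence.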
HCV inh = blocks hepatitis C virus. Potency, µM (series often up to 41.8 µM), usual class: inhibitors. Huh7.5.1 HCVcc-Cre infection, luciferase reporter, 44 h. hit rate 3.4% among 340,000
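Compounds are dispensed onto cells plated 4 h earlier at 1,000 per well, with HCVcc-Cre virus (about 0.5 moi) added next. Following 44 h of culture, luminescent signal is measured for 15 sec after 15 min with substrate at room temperature.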
Of the large screens only hits and unclear results are named; the others gave an inactive call. Unless noted, the call rests on the fitted dose curve; in most records, active means well fitted inhibition curve with a large enough effect; inconclusive means small, poorly fitted or top-dose-only effect, or another doubt; inactive means no such curve, though single readings can be large or run the other way.

Cc1ccc(C(C)C)c(OCC(=O)Nc2ccc3c(c2)nc(CCN2CCCCC2)n3C)c1	HCMV inh -81.2, Pf growth 48h inconclusive, HCV inh 10µM
CC(C)(C)CN1CCN(Cc2nc(-c3ccc(F)cc3)cs2)CC1CCO (stereo unspecified)	HCMV inh -64, Pf growth 48h inconclusive, HCV inh 2.2µM
Cc1n[nH]c(=O)c2c(NC(=O)CSc3nn(-c4ccccc4)c(=S)s3)oc(C)c12	HCMV inh -98.5
CCOc1ccccc1NC(=O)CSC1=C(C#N)C(c2ccco2)C(C(=O)Nc2nc3ccccc3s2)=C(C)N1 (stereo unspecified)	Pf growth 96h inconclusive, Pf growth 48h 9.3µM
CCn1cc(C(=O)NCCCOC(C)C)c(=O)c2cc(S(=O)(=O)N3CCc4ccccc4C3)ccc21	none (no result: Pf growth 96h, Pf growth 48h, HCV inh)
CSc1c(CC(=O)Nc2ccccc2C(F)(F)F)n(Cc2ccccc2)c2ccccc12	Pf growth 96h 9.3µM, Pf growth 48h inconclusive
CN(C)c1ccc(C=Nc2ccc(N(C)C)cc2)cc1	HCMV inh -72, Pf growth 48h inconclusive
COc1cccc(NC(=O)Cn2nc(-c3ccncc3)ccc2=O)c1	none (no result: Pf growth 96h, Pf growth 48h, HCV inh)
OC(COc1ccc(Cl)cc1Cl)Cn1ccnc1 (stereo unspecified)	none (no result: Pf growth 48h)
CC(C)Oc1ccc(CNC(=O)Cn2ncn3nc(-c4cccs4)cc3c2=O)cc1	none (no result: Pf growth 96h, Pf growth 48h, HCV inh)
CS(=O)(=O)N(CC(=O)NCC1CCCO1)c1ccc(F)c(Cl)c1 (stereo unspecified)	HCMV inh -60.4 (no result: Pf growth 96h)
O=C(NCc1cccs1)c1nn(-c2ccccc2)nc1CO	none (no result: Pf growth 96h, Pf growth 48h, HCV inh)
COc1ccc(-c2nc(CN3CCC(c4ccccc4)CC3)c(C)o2)cc1OC	HCMV inh -65, Pf growth 96h 13µM, Pf growth 48h 12µM, HCV inh inconclusive
O=C(Nc1ccc(F)cc1)Nc1sccc1-c1nc2ccccc2s1	Pf growth 96h inconclusive, Pf growth 48h 8.28µM, HCV inh inconclusive
COc1cc(-c2ccc3ncc(-c4cccc(C(F)(F)F)c4)n3n2)cc(OC)c1OC	HCMV inh -94.9 (no result: Pf growth 96h, Pf growth 48h, HCV inh)
NC(=O)c1ccc(NC(=S)NCc2ccco2)cc1	Pf growth 96h 12µM
CCOC(=O)Nc1ccc2c(c1)Cc1cc([N+](=O)[O-])ccc1-2	HCMV inh -90, HCV inh inconclusive (no result: Pf growth 96h, Pf growth 48h)
Cc1csc(SCC(=O)Nc2oc(C)c3c(C)n[nH]c(=O)c23)n1	none
Cc1ccc(NC(=O)CSc2nc3c(cc2C#N)C(=O)CCC3)cc1S(=O)(=O)N(C)C	HCMV inh -69.2, Pf growth 96h inconclusive, Pf growth 48h inconclusive, HCV inh inconclusive
C=CCOC(Cn1ccnc1)c1ccc(Cl)cc1Cl (stereo unspecified)	HCMV inh inconclusive, Pf growth 96h 3.4µM, Pf growth 48h 4.1µM
COc1cc(C2c3c(-c4c(C)cc(C)cc4O)n[nH]c3C(=O)N2Cc2ccco2)cc(OC)c1OC (stereo unspecified)	none (no result: Pf growth 96h, Pf growth 48h, HCV inh)
COc1ccc(-c2cc(NC=O)c3ncc(-c4cccc(C(F)(F)F)c4)n3c2)c(OC)c1	none (no result: Pf growth 96h, Pf growth 48h, HCV inh)
CCC(C)NS(=O)(=O)c1ccc(S(=O)(=O)N2CC=C(c3ccc(F)cc3)CC2)cc1 (stereo unspecified)	HCMV inh -72.8, HCV inh inconclusive
CCn1c(SCC(=O)NCc2ccccc2)nc2nc3c(cc2c1=O)CCCC3	Pf growth 96h inconclusive
CCOC(=O)c1cccc(NC(=O)COc2ccc3c(C)cc(=O)oc3c2)c1	none (no result: Pf growth 96h, Pf growth 48h, HCV inh)
CCn1cc(C(=O)NCCCN2CCCC2)c(=O)c2cc(S(=O)(=O)N3CCc4ccccc4C3)ccc21	Pf growth 48h inconclusive, HCV inh 14µM
COc1ccc(N(CC(=O)NCCSCc2c(F)cccc2Cl)S(C)(=O)=O)cc1OC	none (no result: Pf growth 96h)
CCN1C(=O)C(CC(=O)Nc2ccc(F)cc2)N(Cc2cccs2)C1=S (stereo unspecified)	HCMV inh inconclusive, Pf growth 48h 10µM
Cc1ccc(NC(=O)C2CCN(S(=O)(=O)c3ccc4c(c3)NC(=O)C(C)S4)CC2)cc1C (stereo unspecified)	HCMV inh -62, Pf growth 96h inconclusive, Pf growth 48h 10µM, HCV inh inconclusive
COC(=O)c1ccccc1NC(=O)CSc1nc(C)c(Cl)c(C)c1C#N	none (no result: Pf growth 96h, Pf growth 48h, HCV inh)
CCCCCCCCCCCC(=O)NC(Cc1ccc(OC)c([N+](=O)[O-])c1)C(=O)O (stereo unspecified)	none
CCC(C)NC(=O)C1=CCN(S(=O)(=O)c2ccc(C)cc2)CC1 (stereo unspecified)	none
CCN1C(=O)C2(c3ccccc31)c1c(oc3ccc(F)cc3c1=O)C(=O)N2CCCOC (stereo unspecified)	none (no result: Pf growth 96h, Pf growth 48h, HCV inh)
COc1cc(-c2noc(C)c2/C=C/c2ccc(OC(C)=O)cc2)cc(OC)c1OC	HCMV inh -65, Pf growth 96h inconclusive, HCV inh inconclusive
COC(=O)C1=C(c2ccccc2OCc2ccccc2)C[C@@H]2CC[C@H]1N2C(=O)NCCCOC(C)C	Pf growth 96h 5.2µM, Pf growth 48h inconclusive, HCV inh inconclusive
O=C(CSc1nnc(CNC(=O)c2ccco2)o1)Nc1ccc(F)cc1	Pf growth 96h 10µM
Cc1ccc(-c2cc(-c3ccccc3)cc(-c3ccccc3)[n+]2-c2ccccc2C(=O)O)cc1	HCMV inh -67, Pf growth 96h 2.9µM, Pf growth 48h 10µM, HCV inh inconclusive
O=c1cc(CSc2ccc(Cl)cc2)nc(-c2ccccc2)[nH]1	none
Cc1ccc(C(=O)Nc2cccc(S(=O)(=O)N3CCCCC3)c2)cc1[N+](=O)[O-]	Pf growth 96h 8.3µM, Pf growth 48h 4.7µM, HCV inh 7.1µM
Cc1[nH]c2ccccc2c1C1=CCNCC1	Pf growth 48h 3.3µM, HCV inh 11µM
CCN(CC)C(=O)c1sc2c(c1C)c(=O)n(-c1ccc(C)c(C)c1)c(=O)n2CC(=O)Nc1ccc(F)cc1	none (no result: Pf growth 96h, Pf growth 48h, HCV inh)
COc1ccccc1NC(=O)CN1C(=O)C(c2ccc(F)cc2)=NC1(C)C	none (no result: Pf growth 96h, Pf growth 48h, HCV inh)
Cc1ccc(C)c(N2CCN(C(=O)C(CC(C)C)NS(=O)(=O)c3ccc4nc(C)sc4c3)CC2)c1 (stereo unspecified)	none (no result: Pf growth 96h, Pf growth 48h, HCV inh)
Cc1ccc(-c2noc(-c3ccc(N4CCOCC4)c([N+](=O)[O-])c3)n2)cc1	none (no result: Pf growth 96h, Pf growth 48h, HCV inh)
COC(=O)C1(C(=O)OC)C/C=C\CCN(S(=O)(=O)c2ccccc2[N+](=O)[O-])CC1	none (no result: Pf growth 96h, Pf growth 48h, HCV inh)
CCOCCCNS(=O)(=O)c1ccc(NC(=O)CN2C(=O)c3ccccc3C2=O)cc1	Pf growth 96h inconclusive
O=C(O)c1ccc2c3c(cccc13)C(=O)N(c1ccccc1)C2=O	Pf growth 96h inconclusive
COC(=O)c1cc(NC(=O)c2ccc3c(c2)N(Cc2cccc(Cl)c2)C(=O)c2ccccc2S3=O)cc(C(=O)OC)c1 (stereo unspecified)	none (no result: Pf growth 96h, Pf growth 48h, HCV inh)
COc1ccccc1N1CCN(S(=O)(=O)c2ccc(-c3cc(C(F)(F)F)on3)s2)CC1	none (no result: Pf growth 96h, Pf growth 48h, HCV inh)
COc1ccccc1CN1CCN(Cc2nc(-c3ccc(C)cc3)oc2C)CC1	Pf growth 96h inconclusive, Pf growth 48h inconclusive, HCV inh inconclusive
Cc1cc(C)cc(NC(=O)CSc2nc(-c3ccccc3)c3cc(F)ccc3n2)c1	none (no result: Pf growth 96h, Pf growth 48h, HCV inh)
OC(Cc1ccccc1)(c1ccccc1)C1CN2CCC1CC2 (stereo unspecified)	Pf growth 96h inconclusive (no result: Pf growth 48h)
O=C(c1ccco1)N(CCC(c1ccccc1)c1ccco1)Cc1ccco1 (stereo unspecified)	Pf growth 96h inconclusive, Pf growth 48h inconclusive
CCC1CN(C(=O)Nc2ccccc2C(F)(F)F)c2ccccc2O1 (stereo unspecified)	none (no result: Pf growth 96h, Pf growth 48h, HCV inh)
